The source of these data is PubChem BioAssay (Tox21).

Several values for one entry are separate records, joined by “and”; a condition that tells them apart may be missing. Identical values can stand only once. Records with an inconclusive call do not appear. A call without a number means that no potency is given here. Some compounds were tested as several samples or in several runs, with calls that do not always agree. Activity calls are given as the source filed them. Calls follow the shape of the dose curve; as a rule, active = well fitted cell-killing curve with a large enough effect in the repeat runs; inconclusive = weak or mixed curves; inactive = no such curve, though single readings can be large or run the other way.
Potency is read from the fitted curve at half-maximal effect.

The assay can be described thus: qHTS assay to identify small molecule agonists of the peroxisome proliferator-activated receptor delta (PPARd) signaling pathway - cell viability counter screen (AID 743211). Also: nearly all actives have a fitted effect of over 55% in size. As to conditions: PPARd-bla HEK293H viability, CellTiter-Glo luminescence, 17 h; series mostly up to 62.6 µM; activity change, negative = cytotoxicity: at the top concentration. From the text: U.S. Tox21 Program National Center for Advancing Translational Sciences [NCATS] NIH Chemical Genomics Center [NCGC] U.S. Environmental Protection Agency [EPA] National Institutes of Environmental Health Sciences [NIEHS] National Toxicology Program [NTP] U.S. Food and Drug Administration [FDA] Tox21 Assay Overview: The peroxisome proliferator-activated receptors (PPARs) are lipid-activated transcription factors of the nuclear receptor superfamily with three distinct subtypes namely PPAR alpha, PPAR delta (PPARd) and PPAR gamma. All these subtypes heterodimerizes with Retinoid X receptor (RXR) and have different physiological functions. […] To identify the compounds that activate PPAR-delta signaling, GeneBLAzer PPAR delta UAS-bla HEK293H cell line (Invitrogen, Carlsbad, CA, USA) containing a beta-lactamase reporter gene under the control of an Upstream Activator Sequence (UAS) was used to screen the Tox21 compound library. The cytotoxicity of the Tox21 compound library against the PPARd-bla cell line was tested in parallel by measuring the cell viability using CellTiter-Glo assay (Promega, Madison, WI) in the same wells.
Tox21 Assay Protocol Summary: PPARd-bla cells were dispensed at 3000 cells/6uL/well in 1536-well black wall/clear bottom plates using a Multidrop Combi (Thermo Fisher Scientific, Waltham, MA) dispenser. After the assay plates were incubated at 37 C and 5% CO2 for 5 h, 23 nL of compounds dissolved in DMSO, positive controls or DMSO only was transferred to the assay plate by a Pintool station (Kalypsys, San Diego, CA). The assay plates were incubated at 37C for 17 h. After 1 uL of LiveBLAzerTM B/G FRET substrate was added using a Bioraptr Flying Reagent Dispenser (FRD) workstation (Beckman Coulter, Indianapolis, IN, USA), the plates were incubated at room temperature for 2 h, and fluorescence intensity was measured by an Envision plate reader (PerkinElmer, Shelton, CT). For cell viability readout that measures cytotoxicity, 3 ul/well of CellTiter-Glo reagent was added into the assay plates using a Bioraptr FRD. After 30 min incubation at room temperature, the luminescence intensity in the plates was measured using a ViewLux plate reader (PerkinElmer).
A general note: In qHTS, concentration-response curves come from the screen itself.
On to `c1ccc2c(c1)Nc1ccccc1S2`, for which the Potency entry was “inactive”. The same measure, in the same setting: under `C=CC(Cl)CCl` (stereo not given) stands “inactive”. `CCCCCCCCCc1ccc(O)cc1`: the “activity change, negative = cytotoxicity” value was -0.126% [at 81.1 µM] (inactive). With `CC1=C(C(=O)Nc2ccccc2)SCCO1`, the Potency entry was “inactive”.

On to `O=C(O)CF`, for which the Potency entry is “inactive”. The same measure, in the same setting: under `NC(=O)CN1CCCC1=O` stands “inactive”; under `Clc1cccc(C(Cl)(Cl)Cl)n1`, “inactive”. Still for that read-out and setting: under `Clc1ccc(C(Cl)(Cl)Cl)cc1` stands “inactive”; under `O=C1Nc2ccc(Cl)cc2C(c2ccccc2)=NC1O` (stereo not given), “inactive”.

As for `C[C@]12CCC(=O)C=C1CC[C@@H]1[C@@H]2CC[C@@]2(C)[C@H]1CC[C@]2(C)O`, the “activity change, negative = cytotoxicity” value was 0.43% (inactive). Turning to `O=S(=O)(O)C(F)(F)C(F)(F)C(F)(F)C(F)(F)C(F)(F)C(F)(F)C(F)(F)C(F)(F)F`, the “activity change, negative = cytotoxicity” value was -17.8% (inactive).

Consider `Nc1ncn[nH]1`, for which the Potency entry is “inactive”.

For `Brc1ccc(Br)cc1`, the Potency entry was “inactive”. Still for that read-out and setting: under `CCN(CC)C(=O)C(C)Oc1cccc2ccccc12` (stereo not given) stands “inactive”. Consider `ClCC(Cl)CCl`, for which the “activity change, negative = cytotoxicity” value was 12.9% [at 81.1 µM] (inactive).

Take `CCCCSP(=O)(SCCCC)SCCCC`: the “activity change, negative = cytotoxicity” value is -10.9% (inactive).

Regarding `CCOC(=O)c1ccccc1N`, the Potency result is “inactive”. Take `CC(C)=CC1C(C(=O)OCc2cccc(Oc3ccccc3)c2)C1(C)C` (stereo not given): the Potency entry is “inactive”.

Regarding `COc1ccc(CO)cc1`, the Potency result is “inactive”. For the compound `CC1(C)Cc2cccc(O)c2O1`, the Potency result was “inactive”. For `ClC(Cl)=C(Cl)C(Cl)=C(Cl)Cl`, the Potency result is “inactive”.

For the compound `O=NN1CCOCC1`, the Potency result is “inactive”.

For `C[C@]12CC[C@H]3[C@@H](CCC4=CC(=O)CC[C@@H]43)[C@@H]1CC[C@@H]2O`, the Potency result was “inactive”. Consider `O=C1C(Cl)=C(Cl)C(=O)c2ccccc21`, for which the Potency was 19.6 µM (active) and 13.8 µM (active). For the compound `ClC(Cl)(Cl)c1ccccc1`, the Potency entry was “inactive”. Same read-out and setting: under `[CH3][Sn]([Cl])([Cl])[Cl]` stands “inactive”; under `CC(C)(O)C#N`, “inactive”; under `CCC/C=N/O`, “inactive”. For the compound `OC(c1ccc(Cl)cc1)(c1cncnc1)c1ccccc1Cl` (stereo not given), the Potency result was “inactive”. On the same count and under the same terms, under `CN(C)P(=O)(N(C)C)N(C)C` stands “inactive”; under `ClCc1ccccn1`, “inactive”; under `Cc1ccc(N=CN(C)C=Nc2ccc(C)cc2C)c(C)c1`, 49.2 µM (active) and 48.9 µM (active) and inactive. The same measure, in the same setting: under `NN=C(N)N` stands “inactive”. Regarding `C[N+](C)(C)CC(=O)[O-]`, the Potency entry is “inactive”. In the case of `CCCCOC(=O)COC(=O)c1ccccc1C(=O)OCCCC`, the Potency result is “inactive”. In the case of `Cc1cc(Cl)ccc1N=CN(C)C`, the Potency result is “inactive”. As to `O=NN(c1ccccc1)c1ccccc1`, the Potency entry was “inactive”.

On to `CCC1(c2ccc(N)cc2)CCC(=O)NC1=O` (stereo not given), for which the Potency entry is “inactive”. On the same count and under the same terms, for `CC(C)Nc1nc(Cl)nc(NC(C)C)n1` the value was “inactive”; for `CCCCOCCOC(C)=O`, “inactive”.
